The values that follow come from PubChem BioAssay AID2060323 (National Center for Advancing Translational Sciences (NCATS), 2025).

Results filed as inconclusive are left out. Calls of active or inactive are those of the source. Calls follow the shape of the dose curve; as a rule, active = well fitted activation curve with a large enough effect; inconclusive = small, poorly fitted or top-dose-only effect; inactive = no such curve, though single readings can be large or run the other way.

Sequence of Cellular tumor antigen p53 (Homo sapiens) (P04637 whole entry, looked up): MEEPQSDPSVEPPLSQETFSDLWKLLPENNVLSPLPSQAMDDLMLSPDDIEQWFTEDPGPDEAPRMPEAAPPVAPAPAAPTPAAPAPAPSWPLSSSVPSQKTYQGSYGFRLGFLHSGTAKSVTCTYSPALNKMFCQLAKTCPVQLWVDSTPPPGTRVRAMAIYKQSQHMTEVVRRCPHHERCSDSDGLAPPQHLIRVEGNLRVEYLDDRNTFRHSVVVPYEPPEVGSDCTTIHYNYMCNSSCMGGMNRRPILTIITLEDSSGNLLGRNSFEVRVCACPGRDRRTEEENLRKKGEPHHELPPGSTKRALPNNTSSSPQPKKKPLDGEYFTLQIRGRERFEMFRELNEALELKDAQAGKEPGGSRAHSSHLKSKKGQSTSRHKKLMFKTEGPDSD

The target of this assay is Cellular tumor antigen p53 (Homo sapiens) (UniProt P04637). The assay can be described thus: Confirmatory qHTS for small molecule compounds that upregulate eGFP-tagged delta133p53alpha (in C-terminal) cells. As to conditions: delta133p53alpha-eGFP (C-terminal) reporter cells, GFP fluorescence upregulation; series mostly up to 57.5 µM; activation (upregulation): at the top concentration. An excerpt:
Assay Development and Screening Technology
National Center for Advancing Translational Sciences (NCATS),
National Institute of Health (NIH), Rockville, Maryland
Cellular senescence (CS) is one of the hallmarks of aging and age-related diseases. Senescent cells are characterized by an irreversible growth arrest, an increase in senescence-associated beta-galactosidase (SA-beta-gal) activity and p16INK4a expression, an activation of the DNA damage response pathways, and the emergence of a senescence-associated secretory phenotype (SASP).
Delta133p53alpha, a human/primate-specific p53 protein isoform, delays or inhibits the induction of CS and SASP in various types of human cells, including progeria-derived fibroblasts, primary normal astrocytes, and CD8+ T lymphocytes. Induction of delta133p53alpha with small molecule compounds may provide therapeutic opportunities for inhibition of senescence/SASP-associated pathologies in progeria syndromes, astrocyte-mediated neuroprotection in neurodegenerative diseases, and possibly prevention and treatment of a wider range of senescence- and aging-associated diseases.
Here we report the development and validation of a cell-based quantitative high throughput screening (qHTS) assay in 1,536-well format. This qHTS assay uses the NCI-H358 cell line with doxycycline-inducible expression of enhanced green fluorescent protein (eGFP)-tagged delta133p53alpha, which allows efficient and highly quantitative measurement of the protein levels.
PROTOCOL TABLE (as described by Inglese J, Shamu CE and Guy RK. 2007)
SEQUENCE No. (e.g., 1, 2, 3, etc.); […] (e.g., Cells, Incubation, Reagent, etc.); VALUE; DESCRIPTION.
1; Cells; 4uL; 800 doxycycline treated cells / well in doxycycline-free media, 1536-well black, clear-bottom low base Aurora microplates.
2; Compounds; 23 nL; Kalypsis pin tool (Wako) equipped with 1536-well pin heads, 5-azacytidine positive control.
3; Incubation; 24 hr; 37C, 5% CO2; 95% relative humidity.
4; Aspiration; 1x; BioTek EL406 washer dispenser (Agilent).
5; Fixing; 3.5% paraformaldehyde, BioTek EL406 washer dispenser (Agilent).
6; Washing; 1x PBS; BioTek EL406 washer dispenser (Agilent).
7; Nuclei staining; 1:1000 dilution of Hoechst 33342 (Thermofisher), BioTek EL406 washer dispenser (Agilent).
8; Incubation; 20 min; in the dark at room temperature.
9; Washing; 2x, 1x PBS (ThermoFisher), BioTek EL406 washer dispenser (Agilent).
10; Reagent; 10 uL; 1x PBS per well, sealed with clear adhesive tape.
11; Detection; Fluorescence, Acumen eX3 laser scanning cytometer (STP Labtech), GFP filters […].
NOTES (numbers refer to sequence numbers above).
1. NCI-H358 cells expressing eGFP-tagged delta133p53alpha were grown in T75 culture flasks and treated with doxycycline for 24h, at 10 ng/ml for eGFP-D133p53a cells (N-terminal cell) and 100 ng/ml for D133p53a-eGFP cells (C-terminal cells). Cells were trypsinized, counted using a Counted 3 Automated Cell Counter (Thermo Fisher), and diluted to a concentration of 200,000 cells/ml. A Multidrop Combi Reagent Dispenser (ThermoFisher) was used to dispense 800 cells/well in […] of doxycycline-free media, into 1536-well black/clear bottom low base plates (AuroraMicroplates).
2. After plating cells, 23 nl of compound library, DMSO vehicle control or positive control (5-azacytidine) were transferred by Pin Tool (Wako). The plate map layout was the same for each plate: (column 1) non-doxycycline treated cells + DMSO vehicle control; (column 2) doxycycline treated cells + DMSO vehicle control baseline; (column 3) doxycycline treated cells + positive control 57.5 uM final concentration 5-azacytidine; (column 4) doxycycline treated cells + serial dilution of 5-azacytidine, 16-point 1:2 titration spanning 1.8 nM to […] final concentration; (columns 5-48) doxycycline treated cells + titration of library compounds.
3. Cells were incubated at 37 °C, 5 % CO2, 95% RH with breathable metal lid for 24h.
4-10. […]
For the compound `C[n+]1cc2c3c(ccc2c2ccc4cc5c(cc4c21)OCO5)OCO3`, the Potency is 0.968 µM (active).
Take `CC(C)(CO)Cc1cc(C(C)(C)C)c(O)c(C(C)(C)C)c1`: the “activation (upregulation)” value was 3% (inactive).
`CCN(CC)CCCC(C)Nc1c2ccc(Cl)cc2nc2ccc(OC)cc12` (stereo unspecified): the Potency is 8.63 µM (active).
Consider `NC[C@@H]1O[C@H](C23CC4CC(CC(C4)C2)C3)Cc2c1ccc(O)c2O`, for which the Potency is 19.3 µM (active).
As for `O=C(O)c1cc2cc(F)ccc2[nH]1`, the “activation (upregulation)” value is 3.59% (inactive).
As for `CC(C)(C)[C@]1(O)CCN2C[C@H]3c4ccccc4CCc4cccc(c43)[C@@H]2C1`, the Potency entry is “inactive”.
Turning to `COc1cc(/C=C(\C#N)C(=O)c2ccc(O)c(O)c2)cc(I)c1O`, the Potency is 12.2 µM (active).
With `N=c1ccn2c(n1)O[C@H]1[C@H](O)[C@@H](CO)O[C@H]12`, the “activation (upregulation)” value was 8.71% (inactive).
Turning to `C=CCNc1ncnc2ccc(Br)cc12`, the “activation (upregulation)” value was -0.729% (inactive).
`CC1CN(S(=O)(=O)c2cccc3cnccc23)CCN1` (stereo unspecified): the “activation (upregulation)” value is 0.467% (inactive).
In the case of `CC[C@@]1(O)C(=O)OCc2c1cc1n(c2=O)Cc2cc3c(CN(C)C)c(O)ccc3nc2-1`, the Potency is 4.85 µM (active).
Take `CC[n+]1c(/C=C/C=C2/N(C)c3ccccc3C2(C)C)sc2ccccc21`: the Potency was 12.2 µM (active).
For `Cc1ccc(S(=O)(=O)/C=C/C#N)cc1`, the Potency was 21.7 µM (active).
`CNC(=O)[C@H]1O[C@@H](n2cnc3c(NCc4cccc(I)c4)ncnc32)[C@H](O)[C@@H]1O`: the “activation (upregulation)” value was -35.1% (inactive).
Take `O=C1NC(=O)c2c1c(-c1ccccc1)cc1[nH]c3ccc(O)cc3c21`: the “activation (upregulation)” value is 9.9% (inactive).
With `CN(C)c1nc(N)c(C(=O)N=C(N)N)nc1Cl`, the “activation (upregulation)” value is 4.57% (inactive).
In the case of `Nc1nc2ccc(Cl)cc2c2nc(-c3ccco3)nn12`, the “activation (upregulation)” value was 29.5% (inactive).
For the compound `COC(=O)[C@H]1[C@H]2C[C@@H]3c4[nH]c5cc(OC)ccc5c4CCN3C[C@H]2C[C@@H](OC(=O)c2cc(OC)c(OC)c(OC)c2)[C@@H]1OC`, the Potency is 30.6 µM (active).
For the compound `COC(=O)Nc1nc2ccc(C(=O)c3cccs3)cc2[nH]1`, the “activation (upregulation)” value is 43.6% (inactive).
For the compound `Cc1cccc(-c2[nH]ncc2-c2ccc3ncccc3n2)n1`, the “activation (upregulation)” value is 7.74% (inactive).
Turning to `O[Si](CCCN1CCCCC1)(c1ccc(F)cc1)C1CCCCC1` (stereo unspecified), the “activation (upregulation)” value is 14.9% (inactive).
